In PubChem BioAssay (Tox21):
Values joined by “and” are separate entries in the source; they are usually repeats but may differ in a detail not shown here. Equal entries are not always repeated. Results filed as inconclusive are left out. Entries that show only a call come without a potency. The source holds several records for some structures; these can differ, active in one and inactive in another. Active and inactive are the calls of the source. Unless noted, calls come from the whole dose curve; as a rule, active = well fitted curve in the direction sought with a large enough effect in the repeat runs; inconclusive = weak or mixed curves; inactive = no such curve, though single readings can be large; an effect the other way counts as inactive or inconclusive.

Key:
[1] = qHTS assay to identify small molecule antagonists of the estrogen related receptor (ERR) signaling pathway from Tox21 library - cell viability counter screen (AID 1224834); note: nearly all actives have a fitted effect of over 30% in size
In short: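 ERR reporter cells, 2,000 per well, rested 6 h, then exposed to compound in DMSO for 17.5 hours at 37 C. Viability read as fluorescence after 30 min with CellTiter-Fluor.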

[2] = qHTS assay to identify small molecule agonists of the constitutive androstane receptor (CAR) signaling pathway - cell viability counter screen (AID 1224836); note: nearly all actives have a fitted effect of over 45% in size
In short: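 23 h treatment, 37 C, 5% CO2. Cell line: HepG2 stably expressing hCAR with a CYP2B6-2.2kb construct. Co-treatment: PK11195, 0.75 uM final. Read-out: CellTiter-Fluor fluorescence intensity.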

[3] = qHTS assay to identify small molecule antagonists of the constitutive androstane receptor (CAR) signaling pathway - cell viability counter screen (AID 1224837); note: nearly all actives have a fitted effect of over 45% in size
In short: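 HepG2 cells stably carrying hCAR and CYP2B6-2.2kb reporter, stimulated with 50 nM CITCO and compounds at 15 concentrations for 23 h at 37 C. Viability measured by CellTiter-Fluor fluorescence.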

[4] = target: Nuclear receptor subfamily 1 group I member 3 (Homo sapiens) (UniProt Q14994); test: qHTS assay to identify small molecule antagonists of the constitutive androstane receptor (CAR) signaling pathway (AID 1224838); note: nearly all actives have a fitted effect of over 40% in size
In short: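 HepG2 cells stably carrying hCAR and a CYP2B6-2.2kb luciferase reporter, seeded 4 hrs before compound (15 concentrations). Stimulated with 50 nM CITCO for 24 hr at 37 C. ONE-Glo luminescence read after 30 min at room temperature.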

[5] = target: Nuclear receptor subfamily 1 group I member 3 (Homo sapiens) (UniProt Q14994); test: qHTS assay to identify small molecule agonists of the constitutive androstane receptor (CAR) signaling pathway (AID 1224839); note: nearly all actives have a fitted effect of over 15% in size
In short: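 Compounds tested at 15 concentrations on HepG2 cells stably harbouring hCAR and CYP2B6-2.2kb reporter constructs, co-treated with PK11195 (0.75 uM final), 24 h at 37 C; luminescent reporter signal quantified.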

[6] = qHTS assay to identify small molecule antagonists of the estrogen related receptor signaling pathway with the pleiotropic PPARgamma coactivator (PGC) from Tox21 10K library - cell viability counter screen (AID 1224840; active = well fitted cell-killing curve with a large enough effect in the repeat runs, not every such curve was filed as active; note: nearly all actives have a fitted effect of over 40% in size)
In short: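 PGC/ERR cells (2,000/well) plated 6 h, then compound-treated for 17.5 h at 37 C. Viability measured by CellTiter-Fluor fluorescence after 30 min at 37 C, multiplexed with the pathway assay.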

[7] = target: Thyrotropin receptor (Homo sapiens) (UniProt P16473); test: qHTS assay to identify small molecule agonists of the thyroid stimulating hormone receptor (TSHR) signaling pathway (AID 1224843; calls by dose curve; note: nearly all actives have a fitted effect of over 45% in size)
In short: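 Cell line HEK293 with TSHR; density 800/well. Exposure 30 min RT. Readout HTRF cAMP (cAMP-d2/anti-cAMP-cryptate), 1 h RT before reading.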

[8] = target: Luciferin 4-monooxygenase (Photinus pyralis) (UniProt P08659); test: qHTS assay to identify small molecule inhibitors of firefly luciferase (AID 1224835); note: nearly all actives have a fitted effect of over 25% in size
In short: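 Quantitative HTS format; KM concentrations of both substrates. Purified P. pyralis FLuc activity quantified from luminescence images.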

[9] = qHTS assay to identify small molecule antagonists of the estrogen related receptor signaling pathway with the pleiotropic PPARgamma coactivator (PGC) from Tox21 10K library (AID 1224841; call rule not given here; note: actives are mostly falling curves and most rising ones were filed inactive; nearly all actives have a fitted effect of over 50% in size)
In short: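 PGC/ERR cell line, 2,000 cells/well, pre-incubated 6 hours at 37 C, then exposed to compounds for 18 hours at 37 C; luciferase read with One-Glo luminescence after 30 min at room temperature.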

[10] = qHTS assay to identify small molecule agonists of the estrogen related receptor signaling pathway with the pleiotropic PPARgamma coactivator (PGC) from Tox21 10K library (AID 1224842); note: nearly all actives have a fitted effect of over 15% in size
In short: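 PGC/ERR reporter cells (NTP line) were seeded 2,000 per well, rested 6 h at 37 C/5% CO2, then pin-dosed with compounds in DMSO for 18 h at 37 C; luciferase read by One-Glo luminescence after 30 min at room temperature.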
Potency is the fitted concentration of half-maximal effect.

Chain of Luciferin 4-monooxygenase (Photinus pyralis) (P08659 whole entry, looked up): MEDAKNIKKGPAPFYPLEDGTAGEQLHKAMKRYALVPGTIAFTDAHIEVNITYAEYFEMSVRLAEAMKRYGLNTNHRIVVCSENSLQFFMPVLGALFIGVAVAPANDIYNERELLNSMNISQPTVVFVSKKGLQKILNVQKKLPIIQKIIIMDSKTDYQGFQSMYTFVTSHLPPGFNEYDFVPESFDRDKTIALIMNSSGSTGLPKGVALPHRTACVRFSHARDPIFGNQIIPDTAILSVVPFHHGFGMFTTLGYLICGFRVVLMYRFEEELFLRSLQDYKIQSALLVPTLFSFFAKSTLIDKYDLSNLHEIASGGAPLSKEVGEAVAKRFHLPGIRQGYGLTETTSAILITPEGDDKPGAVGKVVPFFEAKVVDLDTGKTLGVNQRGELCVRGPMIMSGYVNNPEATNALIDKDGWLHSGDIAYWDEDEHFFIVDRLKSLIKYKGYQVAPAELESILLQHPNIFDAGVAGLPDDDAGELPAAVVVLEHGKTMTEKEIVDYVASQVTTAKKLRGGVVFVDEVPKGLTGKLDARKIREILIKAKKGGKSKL
Chain of Thyrotropin receptor (Homo sapiens) (P16473 whole entry, looked up): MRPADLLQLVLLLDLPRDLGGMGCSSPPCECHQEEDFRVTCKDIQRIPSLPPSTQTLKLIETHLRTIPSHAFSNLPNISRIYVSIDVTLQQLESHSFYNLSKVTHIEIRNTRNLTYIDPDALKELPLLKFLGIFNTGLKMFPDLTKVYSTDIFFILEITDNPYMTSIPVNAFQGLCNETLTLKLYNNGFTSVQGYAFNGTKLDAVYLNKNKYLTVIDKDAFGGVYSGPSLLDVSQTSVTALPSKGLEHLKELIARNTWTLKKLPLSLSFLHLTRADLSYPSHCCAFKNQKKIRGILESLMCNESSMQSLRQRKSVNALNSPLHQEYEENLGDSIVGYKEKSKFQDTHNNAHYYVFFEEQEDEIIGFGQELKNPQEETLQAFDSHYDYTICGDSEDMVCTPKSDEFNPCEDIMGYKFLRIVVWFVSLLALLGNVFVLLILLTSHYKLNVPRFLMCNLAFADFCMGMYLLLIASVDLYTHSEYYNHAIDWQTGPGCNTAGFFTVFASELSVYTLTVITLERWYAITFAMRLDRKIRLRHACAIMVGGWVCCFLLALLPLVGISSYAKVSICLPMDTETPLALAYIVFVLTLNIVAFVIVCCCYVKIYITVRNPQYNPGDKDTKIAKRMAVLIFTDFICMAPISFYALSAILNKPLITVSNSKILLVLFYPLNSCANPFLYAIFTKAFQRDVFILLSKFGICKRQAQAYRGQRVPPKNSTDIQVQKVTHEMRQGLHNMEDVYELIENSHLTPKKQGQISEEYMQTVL
Chain of Nuclear receptor subfamily 1 group I member 3 (Homo sapiens) (Q14994 whole entry, looked up): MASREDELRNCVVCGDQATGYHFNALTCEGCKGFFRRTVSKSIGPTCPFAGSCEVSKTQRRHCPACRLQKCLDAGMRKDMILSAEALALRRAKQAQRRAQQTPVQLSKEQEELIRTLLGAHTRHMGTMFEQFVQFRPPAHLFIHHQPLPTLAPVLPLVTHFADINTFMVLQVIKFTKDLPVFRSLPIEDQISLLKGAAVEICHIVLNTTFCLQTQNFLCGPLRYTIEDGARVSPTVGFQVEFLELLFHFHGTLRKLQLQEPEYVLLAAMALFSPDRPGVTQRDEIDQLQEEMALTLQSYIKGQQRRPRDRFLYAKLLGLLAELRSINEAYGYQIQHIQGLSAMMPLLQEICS

SMILES | Potency [1] | Potency [2] | Potency [3] | Potency [4] | Potency [5] | Potency [6] | Potency [7] | Potency [8] | Potency [9] | Potency [10]
CCCCCCCCCCCCCC[P+](CCCC)(CCCC)CCCC | 21.6 µM (active) and 27.3 µM (active) | 19.2 µM (active) and 24.3 µM (active) | 17.1 µM (active) and 27.3 µM (active) | 12.1 µM (active) and 15.4 µM (active) | inactive | 21.6 µM (active) and 27.3 µM (active) | inactive | – | – | –
c1ccc2c(c1)-c1cccc3c1c-2cc1ccccc13 | – | inactive | inactive | inactive | 21.2 µM (active) and 17.2 µM (active) | – | – | 7.1 µM (active) | – | –
COc1nc(C)nc(Cl)c1NC1=NCCN1 | inactive | inactive | inactive | – | – | – | inactive | inactive | – | –
CCC(=O)/C=C/C1C(C)=CCCC1(C)C (configuration not stated) | inactive | inactive | inactive | – | – | – | inactive | inactive | – | –
Nc1nc(=S)c2[nH]cnc2[nH]1 | 11.9 µM (active) and 4.33 µM (active) | – | 11.9 µM (active) and 4.86 µM (active) | 5.96 µM (active) and 1.93 µM (active) and 2.37 µM (active) | inactive | – | inactive | inactive | – | –
CC(C)CCCCCCc1ccc(O)cc1 | 7.83 µM (active) and 48.6 µM (active) | – | – | 1.11 µM (active) | – | – | – | 36.2 µM (active) and inactive | – | –
C1COC(NC(C2CC2)C2CC2)=N1 | – | inactive | inactive | inactive | inactive | inactive | inactive | inactive | inactive | inactive
CC(C)(C)NCC(O)c1cc(O)cc(O)c1 (configuration not stated) | inactive | inactive | inactive | – | – | inactive | 596 nM (active) | inactive | – | –
Nc1ccc2cc3ccccc3cc2c1 | inactive | – | – | inactive | – | inactive | inactive | 20.4 µM (active) and 17.8 µM (active) | – | –
CCCCCCCCCCCC[N+](C)(C)C | 48.4 µM (active) | – | – | inactive | inactive | – | – | inactive | – | –
Nc1cc(S(=O)(=O)O)cc2cc(S(=O)(=O)O)cc(O)c12 | – | inactive | inactive | – | – | – | – | 31.7 µM (active) | – | –
Clc1ccc2c(c1)C(N1CCNCC1)=Nc1ccccc1O2 | inactive | – | – | – | – | inactive | inactive | inactive | – | –
CCCCCCCCCCCCc1ccccc1O | 43.3 µM (active) | inactive | – | 30.6 µM (active) | 4.79 µM (active) and 4.33 µM (active) | inactive and 48.6 µM (active) | – | inactive | – | –
CCN(CC)c1ccc2c(C)cc(=O)oc2c1 | inactive | – | – | inactive | 27.5 µM (active) and 48.6 µM (active) | inactive | inactive | 40.2 µM (active) and 35.6 µM (active) | – | –
OCCOCCN1CCN(C(c2ccccc2)c2ccc(Cl)cc2)CC1 (configuration not stated) | 30.2 µM (active) | – | – | inactive | inactive | 47.9 µM (active) and inactive | inactive | inactive and 27.5 µM (active) | – | –
CCCN[C@H]1CCc2nc(N)sc2C1 | inactive | inactive | inactive | inactive | inactive | inactive | inactive | – | – | –
NC(=Nc1ccccc1)Nc1ccccc1 | inactive | 3.86 µM (active) | – | – | – | inactive | inactive | inactive | inactive | –
CCCCC(CC)COC(=O)CC(C(=O)OCC(CC)CCCC)S(=O)(=O)O (configuration not stated) | – | inactive | inactive | inactive | inactive | inactive | – | inactive | – | –
C=CC(=O)OCCCCCCOC(=O)C=C | 54.5 µM (active) | inactive | – | inactive | inactive | 48.6 µM (active) | inactive | inactive | inactive | 21.7 µM (active)
Nc1ccc(O)cc1 | 31.8 µM (active) and inactive | – | – | – | – | 35.7 µM (active) and inactive | inactive | 65.7 µM (active) and inactive | 45 µM (active) and inactive | inactive
COc1ccc(Cc2cnc(N)nc2N)cc1OC | – | inactive | inactive | inactive | inactive | inactive | inactive | inactive | inactive | inactive

SMILES | Potency [1] | Potency [2] | Potency [3] | Potency [4] | Potency [5] | Potency [6] | Potency [7] | Potency [8] | Potency [9] | Potency [10]
O=C1Nc2ccccc2C1(c1ccc(O)cc1)c1ccc(O)cc1 | 43.3 µM (active) | inactive | inactive | – | – | inactive | inactive | inactive | – | –
CC1COc2c(N3CCN(C)CC3)c(F)cc3c(=O)c(C(=O)O)cn1c23 (configuration not stated) | inactive | inactive | inactive | – | – | inactive | inactive | inactive | – | –
CC(=O)Nc1ccc(C(=O)CCl)cc1 | inactive | inactive | inactive | – | – | inactive | inactive | inactive | – | –
COc1ccc(CCN2CCC(Nc3nc4ccccc4n3Cc3ccc(F)cc3)CC2)cc1 | 22.2 µM (active) and 26.6 µM (active) | 17.6 µM (active) and 29.8 µM (active) | 17.6 µM (active) and 29.8 µM (active) | 17.6 µM (active) and 26.6 µM (active) | – | 19.8 µM (active) and 29.8 µM (active) | inactive | – | – | inactive
Cc1cc(OCCOCC[N+](C)(C)Cc2ccccc2)ccc1C(C)(C)CC(C)(C)C | 54.2 µM (active) and 16.8 µM (active) | – | – | inactive | inactive | 48.3 µM (active) | 27.1 µM (active) and 15 µM (active) | inactive | 30.5 µM (active) and 7.5 µM (active) | inactive
CNCCC(Oc1ccc(C(F)(F)F)cc1)c1ccccc1 (configuration not stated) | 60.3 µM (active) | – | – | 29.8 µM (active) | – | – | inactive | – | – | –
COc1ccc(CCN(C)CCCC(C#N)(c2ccc(OC)c(OC)c2)C(C)C)cc1OC (configuration not stated) | 54.4 µM (active) | 48.5 µM (active) | – | – | – | – | – | – | – | –
Oc1c(Cl)cc(Cl)cc1Sc1cc(Cl)cc(Cl)c1O | 21.7 µM (active) and 24.3 µM (active) | inactive | – | 17.3 µM (active) and 62.1 µM (active) | inactive | – | inactive | inactive | – | –
Cc1ccc(-c2cc(C(F)(F)F)nn2-c2ccc(S(N)(=O)=O)cc2)cc1 | 48.4 µM (active) and 61.1 µM (active) | – | – | – | – | – | 48.4 µM (active) and 34.4 µM (active) and inactive | inactive | 60.9 µM (active) and inactive | inactive
O=C1CC2(CCCC2)CC(=O)N1CCCCN1CCN(c2ncccn2)CC1 | – | inactive | inactive | inactive | inactive | inactive | inactive | inactive | 19.3 µM (active) and inactive | inactive
Nc1cc(Cl)c(-c2cc(Cl)c(N)cc2Cl)cc1Cl | 48.5 µM (active) and 30.6 µM (active) | – | – | 13.7 µM (active) and 27.3 µM (active) | inactive | – | inactive | inactive | – | –
CC(C)(C)NC(=O)[C@@H]1CN(Cc2cccnc2)CCN1C[C@@H](O)C[C@@H](Cc1ccccc1)C(=O)N[C@H]1c2ccccc2C[C@H]1O | inactive | inactive | inactive | – | – | inactive | – | – | – | –
O=C(O)c1cn(-c2ccc(F)cc2)c2cc(N3CCNCC3)c(F)cc2c1=O | inactive | inactive | inactive | – | – | – | inactive | inactive | – | –
O | – | inactive | inactive | – | – | – | inactive | – | – | –
CC(C)(C)NCC(O)COc1ccccc1OCC1CCCO1 (configuration not stated) | – | inactive | inactive | inactive | – | inactive | inactive | inactive | inactive | inactive
NCCO | – | inactive | inactive | – | – | inactive | inactive | inactive | – | –
CCC(C)(C)C(=O)O[C@H]1C[C@@H](C)C=C2C=C[C@H](C)[C@H](CC[C@@H]3C[C@@H](O)CC(=O)O3)[C@H]21 | – | inactive | inactive | inactive | – | inactive | inactive | inactive | – | –
O=C(Oc1ccccc1)c1ccccc1O | – | inactive | inactive | inactive | inactive | inactive | inactive | 31.9 µM (active) and 22.4 µM (active) | – | –
CCC(C)(Oc1ccc(C2(c3ccc(OC(C)(CC)C(=O)O)cc3)CCCCC2)cc1)C(=O)O (configuration not stated) | – | inactive | inactive | inactive | – | inactive | inactive | inactive | inactive | inactive
O=C(O[C@@H]1Cc2c(O)cc(O)cc2O[C@@H]1c1cc(O)c(O)c(O)c1)c1cc(O)c(O)c(O)c1 | – | – | – | inactive | inactive | – | – | 25.3 µM (active) and 38.5 µM (active) | – | –
CC(COc1ccccc1)N(CCCl)Cc1ccccc1 (configuration not stated) | – | inactive | inactive | inactive | 27.6 µM (active) and 8.63 µM (active) and 10.6 µM (active) | inactive | 30.9 µM (active) and 43.3 µM (active) and 29.8 µM (active) | inactive | – | –
